In the library only some 7% were active in any assay of this set; here they are far more common.
ATXN2 expr inh = reduces ATXN2 reporter expression in HEK-293 cells. HEK-293 ATXN2-luciferase reporter, luminescence, 24 h. Potency, µM (doses to about 57 µM), for inactives: at the highest dose activity change, negative = inhibition, most hits filed as inhibitors. 0.72% of 360,000 active; also: potency is read from the fitted curve at half-maximal effect; % is scaled to controls: 0 for no effect and ±100 for the full control effect; nearly all actives have a fitted effect of over 55% in size
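ATXN2-luciferase reporter cells (luciferase flanked by upstream and downstream ATXN2 gene portions) were treated 24 h at 37 °C with compounds at up to 57 uM. SteadyGlo luminescence gave expression; GF-AFC fluorescence gave viability.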
S2 tox = reduces viability in counter-screen for ATXN expression inhibitors; S2 cells (HEK-293 line with an ATXN2-luciferase reporter) viability, CellTiter-Fluor protease fluorescence, 24 h; Potency, µM (highest dose often 56.7 µM), usual class: cytotoxic; 0.49% of 400,000 active; AID 651635; also: potency is read from the fitted curve at half-maximal effect; nearly all actives have a fitted effect of over 40% in size
IL1B secr inh = inflammasome signaling inhibition, IL-1 beta readout; THP-1 LPS/ATP IL-1B secretion, AlphaLISA, 16 h; hits give low values; activity change, % at 57.5 µM; 4.7% of 360,000 active; AID 743279; in the data active = activity change below about -50%; inconclusive = mostly about -30% to -49%; also: % is scaled to controls: 0 for no effect and ±100 for the full control effect
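Secreted IL-1B measured by AlphaLISA bead assay after 16 h compound exposure of THP-1 cells; compounds (final up to 57.5 uM) added 1 h before LPS (250 ng/mL) and ATP (1.25 mM) stimulation; lower signal means less secretion.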
a7 integrin act = activators of alpha7 integrin expression for muscular dystrophy; alpha7betagal myoblasts, beta-gal FDG fluorescence, 48 h; Potency, µM (titrated, usually from 38.3 µM), inactives show top-dose activation, hits mostly activators; 0.064% of 350,000 active; AID 624291;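 also: potency is read from the fitted curve at half-maximal effect; 100% = response of the positive control SU9516; nearly all actives have a fitted effect of over 60% in size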
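Alpha7betagal+/- myoblasts (passage 13) were plated 16-24 hr, then exposed to compounds (1:260 dilution of DMSO stock) for 48 hours at 37C. After MPER lysis, β-galactosidase reporter activity was read as FDG fluorescence (ex 480/em 540) after 30 minutes.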
DRD3 agonist = agonists of human D3 dopamine receptor; D3R DiscoveRx beta-arrestin cells, luminescence, 90 min; AID 652048; 0.58% of 410,000 active; max activation, %; in the data active = max activation above about 30%; also: 0% is about no effect
Target sequence (P35462 whole entry, looked up): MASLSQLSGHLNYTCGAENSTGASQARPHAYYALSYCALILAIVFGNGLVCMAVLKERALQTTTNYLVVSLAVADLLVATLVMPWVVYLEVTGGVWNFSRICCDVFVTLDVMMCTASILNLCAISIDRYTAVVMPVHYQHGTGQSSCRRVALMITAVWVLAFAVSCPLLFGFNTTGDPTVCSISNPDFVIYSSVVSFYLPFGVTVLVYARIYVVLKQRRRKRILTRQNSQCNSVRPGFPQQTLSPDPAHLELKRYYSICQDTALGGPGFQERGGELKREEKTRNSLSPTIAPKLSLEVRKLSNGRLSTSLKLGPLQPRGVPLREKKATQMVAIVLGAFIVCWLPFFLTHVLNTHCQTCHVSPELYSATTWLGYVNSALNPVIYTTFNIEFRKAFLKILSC
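Agonist mode: compounds and dopamine controls were applied to plated cells for 90 min at 37 degrees C after an overnight attachment at 1500 cells/well. Luminescent read-out followed 30 - 60 minutes at room temperature with DiscoveRx detection reagent.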
D3 antag = blocks the human D3 dopamine receptor. P35462. D3R cells, DiscoveRx beta-arrestin luminescence, antagonist mode; hits give low values. max response, negative = inhibition, %. 2.5% of 360,000 active. AID 652054; in the data active = max response below about -50%; inconclusive = no clear call, values can overlap the other calls; also: % is scaled to controls: 0 for no effect and ±100 for the full control effect
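Cells plated overnight at 1500 cells/well, then exposed to library compounds with dopamine controls for 90 minutes at 37 degrees C. DiscoveRx reagent added for 30–60 minutes at room temperature; luminescence read, quantitative HTS format.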
The depositor's hits bear a star; i = inactive; ? = inconclusive; nt = not tested or not shown; [ ] = another dose, or the depositor's remark. Unless noted, calls follow the shape of the dose curve; as a rule, active = well fitted curve in the direction sought with a large enough effect; inconclusive = small, poorly fitted or top-dose-only effect, or another doubt; inactive = no such curve, though single readings can be large; an effect the other way counts as inactive or inconclusive.

SMILES	ATXN2 expr inh	S2 tox	IL1B secr inh	a7 integrin act	DRD3 agonist	D3 antag
O=c1c2ccccc2oc2cc(NCCCn3ccnc3)ccc12	26.7%	nt	-19.4	23.9%	-2.6	25.3
CCOC(=O)C1CCN(CC(=O)Nc2ccc(OC)c(Cl)c2)CC1	-7.4%	i	-0.2	-12.5%	-9.5	-19.1
O=C(C[n+]1cc(-c2ccc(Br)cc2)n2c1CCCCC2)c1ccccc1	-15.2%	i	-55.7*	-19.6%	-12.6	-24.2
CCc1nnc(NC(=O)CCN2C(=O)CCC2=O)s1	-0.3%	i	9.6	3.6%	-1.2	15.3
O=S(=O)(c1ccc(S(=O)(=O)N2CCCC2)cc1)N1CCCCC1	2.0%	?	10.1	12.3%	4.2	3.1
Oc1c(Br)cc(Cl)cc1C=Nc1ccc(N2CCOCC2)cc1	0.1%[11.3 µM]	nt	5.0	5.2%	0.9	1.8
CS(=O)(=O)c1ccc(C(=O)OCC(=O)N2CCN(CCC3CCCCC3)CC2)cc1[N+](=O)[O-]	3.55µM*	?	nt	nt	nt	nt
CCOC(=O)N1CCC(NC(=O)CSCc2nc(-c3ccc(C)cc3)oc2C)CC1	-27.7%	i	3.2	-7.0%	4.1	-1.4
O=C(c1ccccc1)c1ccc(OC(=O)N2CCOCC2)cc1	27.3%	i	0.8	-12.8%	5.5	-1.0
CC(C)N(C(=O)[C@H]1C[C@H](CC(=O)NC(C)(C)C)C(=O)N2CCc3c([nH]c4cc(-c5ccco5)ccc34)[C@]12C)C(C)C	?	i	-67.5*	-2.8%	16.8	11.6
COc1ccc2[nH]c3c(c2c1)CCN1C(=O)C(CC(=O)NCc2ccc(OC)c(OC)c2)C[C@H](C(=O)N(C(C)C)C(C)C)[C@@]31C (stereo not given in full)	-13.6%	i	-9.4	0.4%	-3.6	-6.2
BrC(/C=N/N1CCN(Cc2ccccc2)CC1)=C/c1ccccc1	-16.6%	i	-81.5*	-27.1%	-21.5	-29.1
Oc1ccc(C[C@H]2CNC(=S)N2C[C@H]2CCCN2C[C@H](Cc2ccccc2)N2C[C@H](Cc3ccc(O)cc3)N(CC3CCCCCC3)C2=S)cc1	0.0%	20µM*	0.0	nt	-0.4	-26.8
COc1ccc(C2c3[nH]c4ccccc4c3C[C@H]3C(=O)N(c4ccccc4C(=O)N4CCC[C@H]4C(=O)O)C(=O)N23)cc1 (stereo not given in full)	9.3%	i	21.0	-0.5%	5.0	11.3
OC(CN1CCN(c2ccccc2)CC1)c1c[nH]c2ccccc12 (stereo not given)	-16.9%	?	1.2	-18.3%	-8.0	-54.3*
COc1ccc(Cn2c(CNS(=O)(=O)c3ccc(C)c(C)c3)nc3cccnc32)cc1	nt	nt	nt	nt	-8.8	nt
COc1ccc(Br)cc1CN(C)CC(=O)Nc1cccc(S(=O)(=O)N2CCCC2)c1	?	i	-52.5*	-62.0%	-16.3	-7.4
COc1ccc2c(c1)[nH]c1c(Cl)ncnc12	17.7%	i	-95.4*	-10.4%	4.8	7.1
c1ccc2c(CCc3ccncc3)cccc2c1	-22.5%	i	-88.1*	12.9%	-6.3	-15.9
CCCC(=O)Nc1c2c(nc3ccccc13)N(c1ccccc1)CC2	nt	i	0.0	-22.2%	3.1	4.2
COc1ccc(OCC(O)CNCCOc2ccccc2OC)c(C(C)(C)C)c1 (stereo not given)	nt	nt	-72.6*	-27.3%	-3.7	-80.7*
CC1=CC(C)(C)N(C(=O)CSc2nnc(N)s2)c2cc(C)c(C)cc21	-11.9%	i	-0.2	-5.8%	-5.7	-2.4
COc1ccc(C(CNC(=O)c2oc3cc(C)c(Cl)cc3c2C)N2CCCCC2)cc1 (stereo not given)	13.7%	i	22.8	16.0%	-12.7	13.3
CCOc1cc(C(=O)OCc2cccc(OC)c2OC)ccc1OCC(=O)N1CCOCC1	?	i	?	7.1%	-14.6	-5.1
COc1ccc(C2(CNC(=O)CCC(=O)O)CCCC2)cc1OC	-3.3%	i	30.5	27.9%	-0.3	-51.2*
SMILES	ATXN2 expr inh	S2 tox	IL1B secr inh	a7 integrin act	DRD3 agonist	D3 antag
Cc1oc(-c2ccccc2Cl)nc1Cn1c(SCc2cccc(F)c2)nc2cccnc21	nt	nt	nt	nt	43.8*	nt
CC1(C(=O)NCCc2ccccc2)Cc2c(-c3ccccc3)ccnc2O1 (stereo not given)	-15.3%	i	-59.1*	nt	-21.6	0.0
O=C(CN1CCSCC1)N/N=C/c1ccc(F)c(F)c1	6.9%	i	-16.8	41.9%	-7.2	-13.3
Cc1ccc(-n2[nH]c(=O)c(-c3ccccn3)c2C)cc1	1.78µM*	i	36.7	0.0%	5.9	-5.5
Cc1ccc(S(=O)(=O)CCSC(=N)N)cc1	-12.3%[11.3 µM]	i	-114.5*	-57.1%	-6.7	-17.1
O=C(OCc1nnc(-c2ccccc2Br)o1)c1ccco1	nt	i	20.5	27.0%	-4.8	1.8
Cc1cc(C)c(OCC(=O)N(Cc2ccc(N(C)C)cc2)Cc2ccco2)c(C)c1	nt	nt	nt	nt	4.7	nt
NC(=O)N/N=C/c1ccc(-n2nncc2-c2ccc(Cl)cc2)cc1	-35.6%	i	-15.4	12.7%	-7.1	-18.0
CCO[C@H]1OC(C(=O)Nc2ccccc2)=C[C@@H](c2ccc(C(F)(F)F)cc2)[C@@H]1CCCO	?	?	-55.2*	-34.3%	8.5	23.2
O=C(COc1ccc2c3c(c(=O)oc2c1)CCC3)Nc1ccc(CCO)cc1	1.8%	i	-53.0*	4.3%	1.4	7.5
COc1ccc(/C=C/C(=O)OCC(=O)N2c3ccccc3CC2C)cc1 (stereo not given)	nt	i	22.3	1.5%	1.1	3.2
COc1ccc(/C=C/C(=O)c2ccc(OC)cc2OC)cc1	-10.5%	?	-104.9*	-5.7%	3.6	4.7
O=C(c1ccc(-c2ccccc2Cl)o1)N1CCN(S(=O)(=O)c2cccs2)CC1	9.3%	i	-2.5	-15.8%	-12.2	6.0
COCC(C)NC(=O)C1CCN(S(=O)(=O)c2ccc3ccccc3c2)CC1 (stereo not given)	-8.3%	i	15.1	27.5%	1.6	-11.8
COc1cccc(OC)c1C(=O)N1CCN(c2c(Cc3ccccc3)c(C)nc3ncnn23)CC1	0.3%	i	-1.1	-19.6%	2.4	5.8
O=C(CN1CCN(c2ccccc2Cl)CC1)NC1CCCc2ccccc21 (stereo not given)	-16.0%	i	-59.0*	0.0%	-20.3	?
CCCCCCCn1c2c(c(=N)c3c1CCC3)CCCC2	1.89µM*	?	-27.1	?	6.5	-6.9
COc1ccc(NC(=O)c2ccc(NCCCN3CCOCC3)c([N+](=O)[O-])c2)cc1	-10.2%	?	?	3.6%	-20.2	?

Compound activity deposited in PubChem BioAssay by National Center for Advancing Translational Sciences (NCATS).
